Reference: publication PMC4336329 (PLoS ONE, 2015)
Screen size: about 310,000 compounds; about 14,000 (4.5%) showed an effect of 50% or more. The effect is printed as a negative number. This excerpt belongs to a sample that is enriched for strong results.

The compounds below were run against human ether-à-go-go-related gene (hERG) potassium channel (human, UniProt Q12809) (assay: primary screen, population patch clamp on CHO cells stably expressing hERG; higher = less effect of the substance).
Procedure: Briefly, Chinese hamster ovary (CHO) cells stably expressing the hERG channel were dislodged from tissue culture flasks and dispensed into PPC plates. […] During the recording, background leak currents were estimated by a 100 ms step to -80 mV from an initial holding potential of -70 mV and subtracted from the subsequent current measurement. The campaign was conducted in two phases using slight differences in recording protocol. In the first phase, the initial voltage pulse used a 100 ms step to -30 mV from a holding potential of -70 mV, a 2 s conditioning step to +25 mV, and a 2 s test step to -30 mV. During the second phase of the screen, the potential during the conditioning step was raised to +45 mV. In both phases of the campaign, a secondary voltage pulse was applied using the same parameters as the second phase initial pulse. The initial and secondary pulses were applied in the absence of compound, and upon application of 1 μM and 10 μM test concentrations. […]
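Note: peak tail current of the secondary pulse compared with the same well before compound.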

human ether-à-go-go-related gene (hERG) potassium channel, sequence (Q12809 whole entry, looked up): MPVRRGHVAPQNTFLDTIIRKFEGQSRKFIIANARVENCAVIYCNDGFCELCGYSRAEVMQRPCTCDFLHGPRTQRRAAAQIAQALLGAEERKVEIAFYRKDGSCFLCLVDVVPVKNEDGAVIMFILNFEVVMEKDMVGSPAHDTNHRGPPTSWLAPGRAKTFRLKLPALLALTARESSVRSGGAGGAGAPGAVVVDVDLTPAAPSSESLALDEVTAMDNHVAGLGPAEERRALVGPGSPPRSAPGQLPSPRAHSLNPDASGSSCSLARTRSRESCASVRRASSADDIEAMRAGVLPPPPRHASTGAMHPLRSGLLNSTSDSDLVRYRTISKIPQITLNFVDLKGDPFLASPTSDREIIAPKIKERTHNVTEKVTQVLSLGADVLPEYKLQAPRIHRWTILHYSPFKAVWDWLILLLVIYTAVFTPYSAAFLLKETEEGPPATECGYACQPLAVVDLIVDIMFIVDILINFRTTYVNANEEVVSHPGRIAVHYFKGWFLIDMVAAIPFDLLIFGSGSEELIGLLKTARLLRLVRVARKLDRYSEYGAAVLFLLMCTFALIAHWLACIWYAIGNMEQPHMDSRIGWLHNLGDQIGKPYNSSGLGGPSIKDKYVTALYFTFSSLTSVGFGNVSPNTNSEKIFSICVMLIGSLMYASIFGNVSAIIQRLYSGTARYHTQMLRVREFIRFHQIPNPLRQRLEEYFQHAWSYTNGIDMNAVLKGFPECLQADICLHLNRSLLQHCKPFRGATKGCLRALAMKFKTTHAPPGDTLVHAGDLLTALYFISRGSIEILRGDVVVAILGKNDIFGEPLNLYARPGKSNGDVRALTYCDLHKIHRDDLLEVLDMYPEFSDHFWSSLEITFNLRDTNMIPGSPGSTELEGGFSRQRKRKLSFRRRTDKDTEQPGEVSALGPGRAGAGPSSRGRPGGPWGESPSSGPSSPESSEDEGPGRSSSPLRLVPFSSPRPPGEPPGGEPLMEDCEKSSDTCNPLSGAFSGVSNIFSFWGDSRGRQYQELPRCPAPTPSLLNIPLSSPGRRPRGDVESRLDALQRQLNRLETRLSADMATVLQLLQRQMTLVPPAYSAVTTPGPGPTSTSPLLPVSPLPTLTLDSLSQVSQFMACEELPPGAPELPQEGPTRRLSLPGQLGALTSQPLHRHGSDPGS

| SMILES | hERG current change (%, negative = inhibition) at 10uM [%] |
| --- | --- |
| CCN(CC)c1ccc(CNc2nnnn2C)cc1 | 19.3 |
| Cc1c(CNCCCc2ccccc2)c(C(=O)O)c(C)n1Cc1ccccc1 | 4.03 |
| COCCCN1C(=O)/C(=C\c2cccs2)C(C(=O)OC)=C1C | -31.9 |
| O=C1CCN(CCCc2ccccc2)CCN1CCO | 2.01 |
| Cn1c(=O)[nH]c(=O)c2c1nc(CN1CCN(Cc3ccccc3)CC1)n2CC(N)=O | 7.32 |
| C=CCN(CC=C)C(=O)C1CCN(S(=O)(=O)c2ccc(-n3cnnn3)cc2)CC1 | -54.4 |
| COc1ccc(C(=O)C2CCCN(C(=O)c3cc(C)on3)C2)cc1F (stereo not shown) | -6.98 |
| NC(=O)C1CCN(Cc2cccc(OCc3ccccc3)c2)CC1.O=C(O)C(=O)O | -12 |
| CCC1(OC(=O)CN)C(=O)OCc2c1cc1n(c2=O)Cc2cc3ccccc3nc2-1.Cl (stereo not shown) | 8.16 |
| COc1ccc(CNC(=O)C(=O)NC2CCC(C)CC2)cc1 (stereo not shown) | 19.4 |
| CC(C)[C@H](NC(=O)c1ccc(F)cc1)C(=O)N(C)Cc1cccs1 | -13.8 |
| Cc1cc(C)c(OC2(c3ccccc3)OC(=O)c3ccccc32)c(C)c1 (stereo not shown) | -5.57 |
| CCOc1ccc(CNC(=O)c2ccc(Sc3ccc(Cl)cc3)c(NC(C)=O)c2)cc1 | -8.57 |
| COc1cc(OC)cc(C(=O)NC2CCN(Cc3nnnn3Cc3ccc(F)cc3)CC2)c1 | -3.98 |
| COc1ccc(NC(=O)N2CCN(c3ccc([N+](=O)[O-])cc3)CC2)cc1OC | -73.2 |
| O=C(c1ccc(-c2ccccc2)c(F)c1)C1CCCN(C(=O)c2cncs2)C1 (stereo not shown) | -18.4 |
| Cc1cc(S(=O)(=O)NCc2ccco2)c(C)cc1Cl | 14.1 |
| CCN1CCc2c(sc(NC(=O)c3ccc(S(=O)(=O)N4CC(C)OC(C)C4)cc3)c2C(N)=O)C1 (stereo not shown) | -54.5 |
| O=C(Nc1ccnn1C1CCN(Cc2cc3ccccc3[nH]2)CC1)C1CCOC1 (stereo not shown) | -31.5 |
| Cc1noc(C)c1NC(=O)N1CCN(Cc2ccccc2)CC1 | 8.04 |
| C=CCNC(=O)C1CCN(c2nc(C)cc(-c3ccccc3)n2)CC1 | -51.3 |
| CC1(C)CC(=O)C(N=Nc2ccc(F)cc2)=C(O)C1 | -4.21 |

| SMILES | hERG current change (%, negative = inhibition) at 10uM [%] |
| --- | --- |
| COc1ccc(N2C(=O)CC(N3CCCCC3)C2=O)cc1 (stereo not shown) | 18.6 |
| CCCNC(=O)CS(=O)(=O)Cc1nc(-c2cccc(OC)c2)oc1C | -70 |
| CCOC(=O)N1CCN(C(=O)C(C)N(c2ccccc2)S(C)(=O)=O)CC1 (stereo not shown) | 25.1 |
| COc1ccc(C)cc1Cn1c(S(C)(=O)=O)nc2ccccc21 | -9.64 |
| CS(=O)(=O)N1CCC(C(=O)c2cccc(Cl)c2)CC1 | -0.907 |
| Cc1ccc(C(=O)C2CN(C)CC2C(=O)c2ccc(C)cc2)cc1 (stereo not shown) | -57 |
| CCCCCn1c(=N)n(CC(O)COc2ccccc2OC)c2ccccc21.Cl (stereo not shown) | -81.1 |
| O=C(Cn1[nH]c(=O)c2ccccc2c1=O)OCC(=O)c1ccccc1Cl | -0.463 |
| COC(=O)c1[nH]c2cc(OC)ccc2c1NC(=O)CN1CCN(c2cccc(C)c2)C(C)C1 (stereo not shown) | -0.154 |
| CCc1ccc2[nH]c(=O)c(CN(Cc3ccccc3OC)Cc3nnnn3Cc3ccco3)cc2c1 | -14.3 |
| COc1ccc(C(CCN2CCOCC2)c2c(O)cc(OC)cc2OC)cc1 (stereo not shown) | -47.1 |
| COc1ccc(S(=O)(=O)N2CCN(Cc3cc(OC)c(O)c(OC)c3)CC2)cc1.O=C(O)C(=O)O | 4.57 |
| C#Cc1ccc(CN2CCN(CCCc3ccccc3)C(CCO)C2)cc1 (stereo not shown) | -69.8 |
| O=C(NCC(=O)N(Cc1ccccc1)C(C(=O)NC1CCCC1)c1ccncc1)c1ccco1 (stereo not shown) | 5.71 |
| O=C(CN1CCC(c2nc3ccccc3[nH]2)CC1)Nc1ccc2c(c1)OCO2 | -53.1 |
| COc1ccc(C(CCN2CCCC2)c2c(O)cc(OC)cc2OC)cc1 (stereo not shown) | -61.2 |
| NC(=O)c1ccccc1NC(=O)N1CCOCC1 | -2.02 |
| O=C(CCCn1c(=S)[nH]c2cc3c(cc2c1=O)OCO3)N1CCN(c2ccccc2F)CC1 | 20.6 |
| Nc1nc(SCCO)[nH]c(=O)c1NC(=O)c1ccc(Br)o1 | 23.8 |
| N#Cc1cccc(C(=O)N(CCc2ccccc2)Cc2cccs2)c1 | -53.3 |
| COc1ccc(NC(=O)c2sc3ncn(CC(=O)N4CCN(c5ccccn5)CC4)c(=O)c3c2C)c(OC)c1 | 19.5 |
| Cn1c(SCC(=O)NNC(=O)Cc2ccccc2)nc2ccccc2c1=O | 11.7 |

| SMILES | hERG current change (%, negative = inhibition) at 10uM [%] |
| --- | --- |
| Brc1ccc(-c2csc(N/N=C/c3cccnc3)n2)cc1 | 19.6 |
| Cc1ccc(Nc2nc(NCCCN3CCOCC3)nc(N)c2[N+](=O)[O-])cc1 | -66.1 |
| CCS(=O)(=O)N1CCN(c2cnn(-c3ccccc3)c(=O)c2Cl)CC1 | -29 |
| CC(=O)c1ccc(N2CCN(C(=O)C3CCN(S(=O)(=O)c4ccc(F)cc4)CC3)CC2)cc1 | -52.6 |
| COc1cc(CN2CCC(C)CC2)ccc1OCc1ccccc1.O=C(O)C(=O)O | -52.9 |
| CCc1noc(C)c1C(=O)N1CCCC(CCC(=O)NCc2ccc(F)c(F)c2)C1 (stereo not shown) | -0.135 |
| O=C1/C(=C\c2ccccc2)C2OCC=C3CN4CCC56c7ccccc7N1C5C2C3CC46 (stereo not shown) | -53.4 |
| Cc1ccccc1CN1C[C@@H]2C[C@@H](c3ccc4nsnc4c3)N3CCC[C@@]23C1=O | -18.1 |
| C=CCn1c(SCC(=O)NCc2ccco2)nnc1-c1ccc2ccccc2n1 | -28.2 |
| Cc1ccccc1C(=O)O/N=C1\CCS(=O)(=O)c2sccc21 | 8.17 |
| C=CCc1ccc(OCCN2CCc3ccccc3C2)c(OC)c1.O=C(O)C(=O)O | -67.6 |
| Cn1cc(Br)c(C(=O)NNC(=O)Cc2ccc(Cl)cc2)n1 | 3.6 |
| COc1ccccc1NC(=O)C(C)NS(=O)(=O)c1ccc(Cl)cc1 (stereo not shown) | -0.716 |
| O=C(CN(C(=O)C1CSC(=O)C1)c1ccccc1F)NCc1ccc2c(c1)OCO2 (stereo not shown) | -12.4 |
| Cc1ccc(NC(=O)CSCC(=O)OC(C)C(=O)Nc2ccc(S(N)(=O)=O)cc2)c(C)c1 (stereo not shown) | 5.08 |
| CSCCC(NS(=O)(=O)c1ccccc1)C(=O)OCc1cc(=O)oc2cc(O)ccc12 (stereo not shown) | -57.3 |
| CCOC(=O)c1ccc(NC(=S)N(CCN(C)C)Cc2cccs2)cc1 | -9.16 |
| CC(=O)N1CCN(C(=S)NCCc2ccccc2)CC1 | -4.66 |
| CCOC(=O)[C@H]1[C@H]2COc3cc(OC)ccc3[C@@H]2N2C(=O)CN(Cc3ccccc3)C(=O)[C@@]12C | -8.34 |
| COc1ccc(OC)c(NC(=O)COc2ccc(S(=O)(=O)N3CCCC3)cc2)c1 | -23.4 |
| O=S(=O)(Cc1ccccc1)Nc1ccc(S(=O)(=O)N2CCCC2)cc1 | 5.25 |
| Cc1ccc(OCC(O)CNC2CCCC2)c(C)c1.Cl (stereo not shown) | 7.48 |

| SMILES | hERG current change (%, negative = inhibition) at 10uM [%] |
| --- | --- |
| COc1ccc(-c2noc(-c3ccccc3C(=O)NCc3ccco3)n2)cc1 | 3.2 |
| O=C(COc1ccc2c(c1)C(=O)CC1(CCCCC1)O2)NCc1ccccn1 | -33.9 |
| O=C(NCCCN1CCOCC1)C(=O)NCc1ccco1 | -1.68 |
| CN(C)c1ccc(CN2CCCCCC2)cc1 | -6.11 |
| COc1ccc(OC)c(CCNC(=O)CCn2nc(C)c3c(C)n(-c4ccccc4)nc3c2=O)c1 | 18.5 |
| COc1ccccc1N1CCN(C(=O)c2cc(-c3cccs3)on2)CC1 | -22.7 |
| O=C(NCCN1CCOCC1)c1cccc(NS(=O)(=O)c2ccc(Br)cc2)c1 | -34.3 |
| O=C(c1cccc(C(F)(F)F)c1)C1CCCN(Cc2cccn2-c2ncccn2)C1 (stereo not shown) | -95.7 |
| CCc1ccc(Nc2nc(N3CCOCC3)nc(N3CCOCC3)n2)cc1.Cl | 8.6 |
| Brc1ccc(-c2noc(-c3ccccn3)n2)o1 | 2.68 |
| O=C(CCN1CCCC1)Nc1cccc(Br)c1 | -20.6 |
| CCOc1cccc(=O)c2c(C)n(Cc3ccco3)c(C)c12 | -11.5 |
| CCN(CC(=O)Nc1ccc(NC(C)=O)cc1)C(=O)/C=C/c1cn(-c2ccccc2)nc1-c1ccc(F)cc1 | 5.58 |
| CCOc1ccc(N2C(=O)CC(N3CCc4ccccc43)C2=O)cc1 (stereo not shown) | -3.24 |
| CCOc1nc(-c2ccccc2O)nc2ccccc12 | 2.42 |
| COc1ccc(-c2cc(C(=O)NCc3cn(C)nc3C)c3ccccc3n2)cc1OC | 2.61 |
| C=CCn1c(SCC(=O)N2CCOCC2)nc2sc3c(c2c1=O)CCCC3 | -53.9 |
| COc1cc(OC)cc(C(=O)Nc2ccc(S(=O)(=O)Nc3ncccn3)cc2)c1 | 12.8 |
| Cc1ccc(Cn2c(=N)c(C(=O)NCc3ccco3)cc3c(=O)n4ccccc4nc32)cc1 | -79.8 |
| CCOC(=O)C1CCN(C(=O)c2ccc(OCC(=O)Nc3ccc(OCC)cc3)c(OC)c2)CC1 | -19.5 |
| Cc1cc(N2CCN(c3ccccn3)CC2)n2nc(C)nc2n1 | -51.4 |
| CCN1CCN(C(=S)Nc2cccc(C(F)(F)F)c2)CC1 | -7.79 |
